The record followed here is PubChem BioAssay (NCATS).

A short description of test [1]: AP1 Signaling Pathway (AID 357; active = well fitted curve in either direction with a large enough effect, not every such curve was filed as active;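 note: ME-180 reporter cells stimulated with EGF at its EC50 level; % is set by controls: 0 for no effect and ±100 for the full control effect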). Conditions: ME-180 AP-1-bla reporter, EGF-induced, beta-lactamase ratio, 5 h; at 7.69 µM (top of the series) unless noted. The method in brief: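 First, ME-180 AP-1-bla cells were cultured overnight at 37 °C in low-serum Opti-MEM. Next, titrated compounds with EC50 EGF were incubated 5 hours. Finally, CCF4 was added for 2.5 hours and the 460/530 nm ratio recorded.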

The target of test [2] is Cytochrome P450 1A2 (Homo sapiens) (UniProt P05177). Briefly: p450-cyp1a2 (AID 410; calls by dose curve;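 note: -100% = full effect of reference inhibitor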). The method in brief:
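Inhibition was calculated relative to 57 uM furafylline (full inhibition). The reaction used human CYP1A2 at 20nM with Luciferin-ME at its Km, 100uM, driven by an NADPH-regenerating system for 60 min at room temperature.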

Test [3] in a line: NFAT Signaling Pathway (AID 444; active = well fitted curve in either direction with a large enough effect, not every such curve was filed as active;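 note: carbachol stimulus at about its EC50 of 1 µM final; % is set by controls: 0 for no effect and ±100 for the full control effect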). Conditions: Jurkat NFAT-bla M1, carbachol, beta-lactamase ratio, 5 h; at 7.69 µM (top of the series) unless noted. The method in brief:
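Jurkat cells with NFAT-driven β-lactamase reporter and co-expressed M1 receptor, stimulated with carbachol (final 1 uM, ~EC50), compound titration, 5 h at 37 °C. CCF4 loaded 1 h at RT; 460/530 nm ratio gave %activity and AC50.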

Test [4] can be described thus: Stat Signaling Pathway (AID 446; active = well fitted curve in either direction with a large enough effect, not every such curve was filed as active;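 note: ME-180 cervical cancer cells given 40 pM IL-6 alongside compound; SIE-controlled beta-lactamase reporter measured as 460/530 nm FRET emission ratio; % is set by controls: 0 for no effect and ±100 for the full control effect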). Conditions: ME-180 SIE beta-lactamase reporter, IL-6 stimulated, 5 h; at 7.69 µM (top of the series) unless noted. Summed up: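 Reporter line: ME-180 cervical carcinoma, SIE-beta-lactamase. Treatment: compound with 40 pM IL-6, 5 hrs, 37 C, in low-serum OPTI-MEM with 10 mM HEPES pH 7.3. Detection: 460/530 nm fluorescence.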
Test [5] deals with Glucocorticoid receptor (Homo sapiens) (UniProt P04150). Briefly: GR-GFP Redistribution (AID 450;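 active = compounds whose dose series gives a full or clear partial fitted curve of increased nuclear translocation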; note: potency is the fitted concentration of half-maximal effect). Conditions: U2OS GR-GFP nuclear translocation, laser cytometry, 2 h.
The target is the same in test [6]. The experiment in a line: GR-EFC Redistribution (AID 451; calls by dose curve; note: potency is the fitted concentration of half-maximal effect). Conditions: CHO-K1 GR-EFC translocation, beta-gal luminescence, 2 h. Summed up: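 CHO-K1 cells expressing nuclear EA and GR-ED fragments of b-gal; compounds titrated up to 46 uM final, 2 h at 37 C. GR nuclear translocation read as complemented b-gal luminescence after 1 h RT detection.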
The target in test [7] is 3',5'-cyclic-AMP phosphodiesterase 4B (Homo sapiens) (UniProt Q07343). Briefly: qHTS Assay for Inhibitors of PDE-IV (AID 607; active = well fitted activation curve with a large enough effect in the main read-out, with a control signal flat, not every such curve was filed as active; note: % of control where 0% means no effect). Summed up:
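Cell-based read-out of cAMP via a modified cyclic nucleotide-gated channel and membrane potential dye (535/590 nm) in HEK293 cells expressing PDE4 endogenously. Compounds tested up to 22.9 uM final; 100 uM RO 20-1724 reference.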
For orientation: In qHTS, concentration-response curves come from the screen itself.

In test [8] the target is Cytochrome P450 2C9 (Homo sapiens) (UniProt P11712). The experiment in a line: qHTS Assay for Inhibitors and Substrates of Cytochrome P450 2C9 (AID 883). Note: nearly all actives have a fitted effect of over 60% in size. Note: potency is the fitted concentration of half-maximal effect. The method in brief:
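Signal: luciferase luminescence reporting luciferin produced by CYP2C9. Conditions: 10nM enzyme, Luciferin-H 100uM at KM, 25mM KPO4, 37C, 60 min NADPH-driven reaction. Reference: 57uM sulphaphenazole as 100% inhibition.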

Test [9] addresses Cytochrome P450 2D6 (Homo sapiens) (UniProt P10635). Briefly: qHTS Assay for Inhibitors and Substrates of Cytochrome P450 2D6 (AID 891).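 Note: luciferin methyl ether substrate demethylated by CYP2D6 with NADPH regeneration; % is set by controls: 0 for no effect and ±100 for the full control effect; nearly all actives have a fitted effect of over 60% in size.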 Summed up: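 Human CYP2D6 (5 nM) with 30 uM Luciferin-ME EGE (at Km) in 100 mM KPO4, compound preincubated 10 min, then NADPH regeneration system for 60 min at room temperature. Luciferin read by luminescence; normalized to 1.43 uM quinidine.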

Test [10] addresses Cytochrome P450 2C19 (Homo sapiens) (UniProt P33261). The experiment in a line: qHTS Assay for Inhibitors and Substrates of Cytochrome P450 2C19 (AID 899). Note: % is set by controls: 0 for no effect and ±100 for the full control effect; nearly all actives have a fitted effect of over 60% in size. Summed up:
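Signal comes from luciferase acting on luciferin released by CYP2C19-mediated hydroxylation of Luciferin-H EGE, 10uM (KM). Assay mix: 5nM enzyme, 50mM KPO4; 60 min at 37C with NADPH regeneration. Data normalized against 57uM ketoconazole.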

The target of test [11] is Mitogen-activated protein kinase 10 (Mus musculus) (UniProt Q61831). Briefly: JNK3 AlphaScreen Assay (AID 530; active = well fitted curve in either direction with a large enough effect, not every such curve was filed as active;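 note: kinase came from lysate of stimulated human HepG2 cells; signal reports phosphorylation of biotinylated GST-cJun 1-79 at Ser73 with 10 µM ATP; % is set by controls: 0 for no effect and ±100 for the full control effect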). Summed up: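 qHTS format: compounds tested as titrations against IL-1beta/TNF-alpha-activated HepG2 lysate JNK3 with biotin-GST-cJun substrate and 10 uM ATP at room temperature. Loss of anti-phospho-cJun AlphaScreen signal indicates inhibition.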
On the technique in general: Bead proximity is the source of the signal in Alpha formats.

Test [12] concerns the target Guanine nucleotide-binding protein G(i) subunit alpha-1 (Homo sapiens) (UniProt P63096). The experiment in a line: qHTS Assay for Inhibitors of RGS12 GoLoco Motif Activity (Green Fluorophore) (AID 879).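 Note: 0% = labeled peptide with Gαi1 and full inhibition = labeled peptide alone without protein; negative values mean loss of peptide binding seen as reduced polarization.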 Summed up:
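Fluorescence polarization assay: 50 nM Gαi1 with 10 nM FITC-labeled RGS12 GoLoco peptide in 10 mM Tris pH 7.5, 150 mM NaCl, 0.1 mM GDP, 0.05% NP40, 10 min at room temperature with compound.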

For test [13], the target named is Muscarinic acetylcholine receptor M1 (Rattus norvegicus) (UniProt P08482). The experiment in a line: qHTS Assay for Antagonists of Acetylcholine Muscarinic M1 Receptor: Measurement of IP-One Response (AID 944). Note: nearly all actives have a fitted effect of over 75% in size. Summed up:
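Steps: plate transfected CHO-M1 cells overnight; add test compound, 10 min; add carbachol (200 nM, EC80) in stimulation buffer with LiCl; incubate 30 min; add labelled IP1 tracer and anti-IP1 antibody in lysis buffer; read HTRF after 10 min.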

Test [14] concerns the target Pyruvate kinase (Leishmania mexicana) (UniProt Q27686). The experiment in a line: qHTS Validation Assay for Inhibitors of Leishmania Mexicana Pyruvate Kinase (AID 945).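 Note: 0% = DMSO only neutral control wells.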 The method in brief:
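Mutant LmPYK (E451W), 0.2 nM, plus 0.5 mM PEP and 0.1 mM ADP in 50 mM imidazole pH 7.2 containing 0.01% Tween 20 and 0.05% BSA. Incubated 1 h at room temperature; luminescence via PKLight, normalized to DMSO.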

Test [15] has as its target Pyruvate kinase PKM (Homo sapiens) (UniProt P14618). Briefly: qHTS Assay for Activators of Human Muscle Pyruvate Kinase (AID 954; active = well fitted curve in the direction sought with a large enough effect, not every such curve was filed as active;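 note: 0% = uninhibited enzyme and -100% = no enzyme or full thiadiazolimine inhibition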). The method in brief:
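Human PKM2 activity is measured as ATP generation, detected by luciferase-coupled luminescence. The enzyme (0.1 nM) acts on 0.5 mM PEP and 0.1 mM ADP for 1 h at ambient temperature; data are normalized to uninhibited and full-inhibition wells.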

Test [16] has as its target Alpha-galactosidase A (Homo sapiens) (UniProt P06280). Briefly: Counterscreen for Glucocerebrosidase Inhibitors: qHTS Assay for Human alpha-Galactosidase at pH 4.5 (AID 992). Note: 0% is about no effect. The method in brief:
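Quantitative HTS: compounds tested from 0.7 nM up to 77 uM against 2 nM enzyme with 80 uM 4-MU alpha-D-galactopyranoside. The 20 min room-temperature reaction is stopped with 1M NaOH/1M glycine, pH 10.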
(The purpose of a counterscreen is to sort out artefacts and off-target activity.)

The target in test [17] is alpha-glucosidase (Oryza sativa, rice) (UniProt Q653V4). Briefly: Counterscreen for Glucocerebrosidase Inhibitors: qHTS Assay for Rice alpha-Glucosidase at pH 5.0 (AID 997).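 Note: 0% = full activity with enzyme and -100% = basal without enzyme.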 Summed up: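 Rice alpha-glucosidase (4 nM final) with 400 uM 4-methylumbelliferyl-alpha-D-glucopyranoside in citrate buffer pH 5.0, 20 min at room temperature, stopped at pH 10; fluorescence 365/440 nm, compounds 0.7 nM–77 uM, AC50 from Hill fits.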

Test [18] can be described thus: qHTS Assay for Identification of Small Molecule Antagonists for NFkB Signaling Pathway (AID 895; active = well fitted inhibition curve with a large enough effect in the signal ratio, with a control signal flat, not every such curve was filed as active; the % refers to the signal ratio; note: % is set by controls: 0 for no effect and ±100 for the full control effect). The method in brief:
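ME-180 NFkB-bla cells (beta-lactamase under NFkB response element), plated overnight, treated with compound then 10 pM TNF alpha (about EC50) for 5 hrs at 37 C. LiveBLAzer FRET read at 460/530 nm emission, 405 nm excitation.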

Test [19] in a line: qHTS Assay for Identification of Small Molecule Agonists for Thrombopoietin (TPO) Signaling Pathway (AID 917). Note: % is set by controls: 0 for no effect and ±100 for the full control effect. Summed up:
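We measured Glycoprotein IIb promoter–luciferase output in IL-3-starved Ba/F3 murine cells expressing the human TPO receptor after 24 hrs at 37 C with compounds and 26 pM TPO.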

The target in test [20] is Cytochrome P450 3A4 (Homo sapiens) (UniProt P08684). Briefly: qHTS Assay for Activators of Cytochrome P450 3A4 (AID 885). Note: nearly all actives have a fitted effect of over 65% in size. Summed up: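 Signal was normalized against complete inhibition by 57 uM ketoconazole. The reaction used 20nM CYP3A4 with 25uM Luciferin-PPXE, 10-min compound preincubation and a 60-min NADPH-supported step at RT.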

Unmarked numbers belong to inactive results. Records with an inconclusive call do not appear. The source made the active and inactive calls. Unless noted, calls come from the whole dose curve; as a rule, active = well fitted curve in the direction sought with a large enough effect; inconclusive = small, poorly fitted or top-dose-only effect, or another doubt; inactive = no such curve, though single readings can be large; an effect the other way counts as inactive or inconclusive. Bounds are passed on as bounds.

Sequence of Cytochrome P450 1A2 (Homo sapiens) (P05177 whole entry, looked up): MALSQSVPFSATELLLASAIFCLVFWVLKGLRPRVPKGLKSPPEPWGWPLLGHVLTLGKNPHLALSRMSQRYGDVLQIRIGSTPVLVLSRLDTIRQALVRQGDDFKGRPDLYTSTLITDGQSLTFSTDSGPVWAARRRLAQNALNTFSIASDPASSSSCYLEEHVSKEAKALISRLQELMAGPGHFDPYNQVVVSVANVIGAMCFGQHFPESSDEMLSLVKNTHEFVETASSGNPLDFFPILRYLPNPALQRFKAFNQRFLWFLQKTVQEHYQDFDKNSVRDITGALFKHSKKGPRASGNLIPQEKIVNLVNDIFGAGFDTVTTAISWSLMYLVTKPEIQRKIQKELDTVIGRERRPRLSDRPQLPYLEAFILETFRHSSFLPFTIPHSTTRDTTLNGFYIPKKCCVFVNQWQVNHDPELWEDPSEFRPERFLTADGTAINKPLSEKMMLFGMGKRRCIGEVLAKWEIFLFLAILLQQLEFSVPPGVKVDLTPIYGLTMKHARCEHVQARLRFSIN
Sequence of Pyruvate kinase (Leishmania mexicana) (Q27686 2-499 E452W): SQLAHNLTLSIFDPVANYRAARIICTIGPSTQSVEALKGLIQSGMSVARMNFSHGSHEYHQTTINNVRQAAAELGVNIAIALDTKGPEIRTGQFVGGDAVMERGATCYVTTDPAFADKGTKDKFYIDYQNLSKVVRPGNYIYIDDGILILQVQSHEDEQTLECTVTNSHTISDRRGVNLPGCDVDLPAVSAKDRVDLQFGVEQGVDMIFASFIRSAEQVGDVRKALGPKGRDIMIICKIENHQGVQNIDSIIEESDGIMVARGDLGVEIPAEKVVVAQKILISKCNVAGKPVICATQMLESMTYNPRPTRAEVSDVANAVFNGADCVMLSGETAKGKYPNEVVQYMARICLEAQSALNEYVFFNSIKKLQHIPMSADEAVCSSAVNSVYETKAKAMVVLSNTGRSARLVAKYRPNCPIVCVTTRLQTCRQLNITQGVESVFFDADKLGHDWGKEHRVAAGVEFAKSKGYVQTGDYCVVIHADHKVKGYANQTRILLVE
Sequence of Cytochrome P450 2C9 (Homo sapiens) (P11712 whole entry, looked up): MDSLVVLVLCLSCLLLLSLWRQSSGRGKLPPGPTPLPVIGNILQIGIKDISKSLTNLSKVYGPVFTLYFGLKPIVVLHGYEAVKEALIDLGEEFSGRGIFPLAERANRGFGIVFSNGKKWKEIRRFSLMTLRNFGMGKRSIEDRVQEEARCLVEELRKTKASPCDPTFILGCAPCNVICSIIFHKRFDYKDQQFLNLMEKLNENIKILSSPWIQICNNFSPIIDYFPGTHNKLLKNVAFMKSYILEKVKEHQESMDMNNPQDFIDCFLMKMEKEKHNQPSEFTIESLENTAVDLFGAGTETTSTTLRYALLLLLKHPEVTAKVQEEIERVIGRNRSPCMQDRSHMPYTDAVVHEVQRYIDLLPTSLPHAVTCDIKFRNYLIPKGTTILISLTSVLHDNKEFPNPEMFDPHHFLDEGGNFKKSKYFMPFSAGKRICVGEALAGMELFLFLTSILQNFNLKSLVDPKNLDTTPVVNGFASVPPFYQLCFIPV
Sequence of Pyruvate kinase PKM (Homo sapiens) (P14618 whole entry, looked up): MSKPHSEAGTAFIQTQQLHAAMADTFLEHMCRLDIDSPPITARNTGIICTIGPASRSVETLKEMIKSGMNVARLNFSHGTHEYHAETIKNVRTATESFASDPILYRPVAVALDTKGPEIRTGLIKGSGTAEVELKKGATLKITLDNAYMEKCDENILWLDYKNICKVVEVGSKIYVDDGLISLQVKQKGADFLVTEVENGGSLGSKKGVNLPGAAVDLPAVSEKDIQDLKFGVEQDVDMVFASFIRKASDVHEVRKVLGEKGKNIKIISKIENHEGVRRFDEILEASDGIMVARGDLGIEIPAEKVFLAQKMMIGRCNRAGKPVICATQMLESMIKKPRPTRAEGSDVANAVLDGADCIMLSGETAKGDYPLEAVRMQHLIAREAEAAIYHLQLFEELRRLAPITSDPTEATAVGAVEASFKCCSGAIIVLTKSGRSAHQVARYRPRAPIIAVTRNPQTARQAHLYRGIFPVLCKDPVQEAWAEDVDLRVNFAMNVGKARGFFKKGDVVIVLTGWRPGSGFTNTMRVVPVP
Sequence of Muscarinic acetylcholine receptor M1 (Rattus norvegicus) (P08482 whole entry, looked up): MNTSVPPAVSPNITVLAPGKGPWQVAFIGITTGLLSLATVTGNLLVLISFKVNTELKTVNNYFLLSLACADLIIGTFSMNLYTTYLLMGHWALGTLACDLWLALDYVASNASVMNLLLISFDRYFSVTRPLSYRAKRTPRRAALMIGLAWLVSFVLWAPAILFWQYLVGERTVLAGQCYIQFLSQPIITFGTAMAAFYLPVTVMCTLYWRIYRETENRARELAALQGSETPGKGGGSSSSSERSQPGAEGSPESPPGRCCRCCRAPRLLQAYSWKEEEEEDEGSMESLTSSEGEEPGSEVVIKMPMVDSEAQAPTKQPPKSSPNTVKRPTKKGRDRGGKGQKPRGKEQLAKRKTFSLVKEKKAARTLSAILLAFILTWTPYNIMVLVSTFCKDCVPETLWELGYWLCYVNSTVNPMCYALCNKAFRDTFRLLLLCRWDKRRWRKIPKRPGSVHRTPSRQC
Sequence of Cytochrome P450 2C19 (Homo sapiens) (P33261 whole entry, looked up): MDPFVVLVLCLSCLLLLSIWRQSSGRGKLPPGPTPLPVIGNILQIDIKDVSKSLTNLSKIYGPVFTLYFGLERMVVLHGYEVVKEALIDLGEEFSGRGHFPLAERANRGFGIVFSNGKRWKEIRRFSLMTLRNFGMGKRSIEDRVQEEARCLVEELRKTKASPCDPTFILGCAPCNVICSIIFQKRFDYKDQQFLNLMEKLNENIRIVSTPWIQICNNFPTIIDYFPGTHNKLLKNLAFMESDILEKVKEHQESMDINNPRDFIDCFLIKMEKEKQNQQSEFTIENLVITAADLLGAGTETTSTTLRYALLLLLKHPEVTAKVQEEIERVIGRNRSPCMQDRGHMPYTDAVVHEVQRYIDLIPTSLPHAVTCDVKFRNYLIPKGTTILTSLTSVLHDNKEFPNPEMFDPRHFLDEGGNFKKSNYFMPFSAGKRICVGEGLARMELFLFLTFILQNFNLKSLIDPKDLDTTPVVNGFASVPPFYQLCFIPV
Sequence of Alpha-galactosidase A (Homo sapiens) (P06280 whole entry, looked up): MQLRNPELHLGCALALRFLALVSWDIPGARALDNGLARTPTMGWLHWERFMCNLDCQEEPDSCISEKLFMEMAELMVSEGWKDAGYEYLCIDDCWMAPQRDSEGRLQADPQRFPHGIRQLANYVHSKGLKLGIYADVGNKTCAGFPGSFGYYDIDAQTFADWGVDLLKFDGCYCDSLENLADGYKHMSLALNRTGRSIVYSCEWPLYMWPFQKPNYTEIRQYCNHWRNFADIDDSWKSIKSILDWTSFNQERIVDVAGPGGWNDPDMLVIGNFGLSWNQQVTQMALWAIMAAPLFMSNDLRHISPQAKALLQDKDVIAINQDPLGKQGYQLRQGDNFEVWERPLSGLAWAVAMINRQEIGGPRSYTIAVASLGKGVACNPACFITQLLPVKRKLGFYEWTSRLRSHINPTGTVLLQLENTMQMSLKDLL
Sequence of Guanine nucleotide-binding protein G(i) subunit alpha-1 (Homo sapiens) (P63096 whole entry, looked up): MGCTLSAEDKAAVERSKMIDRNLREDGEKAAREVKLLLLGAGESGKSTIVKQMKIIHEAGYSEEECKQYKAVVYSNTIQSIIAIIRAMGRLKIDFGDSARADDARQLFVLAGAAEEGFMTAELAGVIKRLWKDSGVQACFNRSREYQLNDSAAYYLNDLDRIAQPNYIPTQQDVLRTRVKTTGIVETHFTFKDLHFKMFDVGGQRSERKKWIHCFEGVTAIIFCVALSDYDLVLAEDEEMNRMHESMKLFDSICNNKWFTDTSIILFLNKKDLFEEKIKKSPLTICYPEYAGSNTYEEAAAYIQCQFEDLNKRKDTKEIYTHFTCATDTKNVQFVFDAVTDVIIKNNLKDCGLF
Sequence of Glucocorticoid receptor (Homo sapiens) (P04150 whole entry, looked up, the tested form may be a part): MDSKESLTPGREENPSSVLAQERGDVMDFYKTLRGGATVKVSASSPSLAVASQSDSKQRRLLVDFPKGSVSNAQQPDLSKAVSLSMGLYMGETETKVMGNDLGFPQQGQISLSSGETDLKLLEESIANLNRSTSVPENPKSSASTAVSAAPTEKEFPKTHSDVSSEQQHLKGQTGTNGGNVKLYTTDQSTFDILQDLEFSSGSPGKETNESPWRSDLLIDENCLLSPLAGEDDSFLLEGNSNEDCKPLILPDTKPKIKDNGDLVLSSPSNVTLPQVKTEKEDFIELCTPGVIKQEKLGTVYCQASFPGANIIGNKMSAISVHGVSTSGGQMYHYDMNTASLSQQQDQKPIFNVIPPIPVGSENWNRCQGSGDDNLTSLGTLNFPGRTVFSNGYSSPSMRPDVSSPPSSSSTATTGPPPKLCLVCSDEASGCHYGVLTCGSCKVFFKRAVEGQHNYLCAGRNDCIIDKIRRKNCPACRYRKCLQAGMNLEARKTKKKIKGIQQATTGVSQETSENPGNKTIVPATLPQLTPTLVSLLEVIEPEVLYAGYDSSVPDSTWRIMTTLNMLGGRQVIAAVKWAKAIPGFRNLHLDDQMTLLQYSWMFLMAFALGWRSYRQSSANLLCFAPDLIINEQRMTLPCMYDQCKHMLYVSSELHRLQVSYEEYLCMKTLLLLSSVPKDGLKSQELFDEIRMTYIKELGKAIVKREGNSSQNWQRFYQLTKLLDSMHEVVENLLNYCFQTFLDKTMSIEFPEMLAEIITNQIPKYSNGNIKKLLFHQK

For the compound `N[C@H](CS(=O)O)C(=O)O`, the results for the activity change, negative = inhibition in test [1] and in test [3] were 9.5% [at 38 µM] and 10.5% [at 38 µM], respectively. The Potency result in test [2], in test [7], in [8], in test [9] and in [10] was “inactive” throughout. Also, the activity, negative = inhibition in [4] was 17.2% [at 38 µM]. Also, the Potency in [5] and in [6] was above 46 µM in each case.
Regarding `Nc1nc(Cl)nc2c1ncn2[C@@H]1O[C@@H](CO)[C@@H](O)[C@H]1O`, the activity change, negative = inhibition in test [1] was -7.62% [at 38 µM]; in [3], 2.55% [at 38 µM]. Further, the Potency result in test [2], in test [11], in test [13] and in test [17] was “inactive” each time. The activity, negative = inhibition in [4] was 7.39% [at 38 µM]. Besides, the Potency in [5] and in [6] was above 46 µM each time. The compound was called inactive in test [12], in test [14], in test [15] and in test [16].
`[N-]=[N+]=Nc1ccc(C(=O)CSC[C@@H](NC(=O)CC[C@@H](N)C(=O)O)C(=O)NCC(=O)O)cc1`: the results for the activity change, negative = inhibition in test [1] and in [3] were -0.0447% [at 38 µM] and -3.2% [at 38 µM], respectively. For the same compound, the Potency result in test [2], in test [7], in test [18], in test [13] and in test [17] was “inactive” throughout. Further, the activity, negative = inhibition in test [4] is 10.6% [at 38 µM]. Moreover, the Potency in [5] and in [6] was above 46 µM throughout. Besides, the compound was classed as inactive in test [12], in test [19], in [14], in test [15] and in test [16].
In the case of `CCCC[C@]1(C2CCCC2)Cc2cc(OCC(=O)O)c(Cl)c(Cl)c2C1=O`, the activity change, negative = inhibition is -1.05% [at 38 µM] in [1] and -21.4% [at 38 µM] in test [3]. Moreover, the Potency result in [2], in [11], in [20], in test [13] and in test [17] was “inactive” in each case. Besides, in test [4], the activity, negative = inhibition is -1.69% [at 38 µM]. Moreover, the values for the Potency in test [5], in test [6] and in [8] were above 46 µM, above 46 µM and 2.51 µM (active), respectively. Moreover, the compound was classed as inactive in test [12], in test [14], in test [15] and in test [16].
As for `Nc1nc(SCc2ccc([N+](=O)[O-])cc2)c2ncn([C@@H]3O[C@@H](CO)[C@@H](O)[C@H]3O)c2n1`, the figures for the activity change, negative = inhibition in test [1] and in test [3] were -11.9% [at 38 µM] and 0.367% [at 38 µM], respectively. Further, the Potency entry in test [2], in test [7], in test [20], in [18] and in test [17] was “inactive” throughout. Further, the activity, negative = inhibition in test [4] was -17% [at 38 µM]. Also, the Potency in test [5] and in test [6] was above 46 µM in each case. Further, the result in test [12], in test [19], in test [14], in test [15] and in test [16] was inactive.
For `C[N@+]1(CCC(=O)c2ccccc2)CC[C@H]2CC[C@H](C2)C1`, the activity change, negative = inhibition in test [1] was 2.46%; in [3] it was 3.4%. Moreover, the Potency result in [2], in [11], in test [7] and in test [10] was “inactive” in each case. The activity, negative = inhibition in [4] is 1.34%. The Potency is above 46 µM in [5] and above 9.22 µM in test [6].
`NC(N)=NCCSSCCN=C(N)N`: the activity change, negative = inhibition was -8.04% [at 38 µM] in [1] and -8.54% [at 38 µM] in test [3]. Further, the Potency entry in test [2], in test [7], in test [8], in [9] and in test [10] was “inactive” each time. Besides, in test [4], the activity, negative = inhibition was -24.3% [at 38 µM]. Moreover, the Potency in test [5] and in [6] was above 46 µM in each case.
